Laboratory results published in article PMC7862700, “An all-to-all approach to the identification of sequence-specific readers for epigenetic DNA modifications on cytosine”.

How the values were obtained:
Experiment in all cases: DAPPL (digital affinity profiling via proximity ligation, sequencing); 10 mM Tris-HCl pH 7.5, 50 mM NaCl, 1 mM DTT, 4% glycerol, room temperature, 30 min; GST-TFs on glutathione beads, 16-mer random dsDNA library, 0.1% formaldehyde crosslink after washing; high values mean tight binding
Conditions in all cases: protein: recombinant; tags: N-terminal GST; dsDNA, one strand shown
[1] = molecular target: T1, FLI1 (Homo sapiens, UniProt Q01543 1-452)
T1 sequence: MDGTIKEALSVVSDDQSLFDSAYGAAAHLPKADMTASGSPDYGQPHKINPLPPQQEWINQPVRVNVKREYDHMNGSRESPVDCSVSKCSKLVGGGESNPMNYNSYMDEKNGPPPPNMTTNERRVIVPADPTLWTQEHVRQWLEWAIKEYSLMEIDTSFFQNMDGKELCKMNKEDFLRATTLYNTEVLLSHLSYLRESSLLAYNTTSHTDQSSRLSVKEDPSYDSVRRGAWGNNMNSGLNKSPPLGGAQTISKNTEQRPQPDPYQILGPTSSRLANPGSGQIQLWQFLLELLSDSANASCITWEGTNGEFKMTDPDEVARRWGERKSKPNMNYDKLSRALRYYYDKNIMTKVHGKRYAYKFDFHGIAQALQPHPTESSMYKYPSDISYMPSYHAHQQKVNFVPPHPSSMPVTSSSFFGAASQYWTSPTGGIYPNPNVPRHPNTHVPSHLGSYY
Method in brief: (§1)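 Human transcription factors carrying a GST fusion were produced in yeast, bound to glutathione beads, tagged with DNA barcodes and pooled together with a tag-only sample. Each pool was held with 200 nmole of a random double-stranded 16-mer DNA library in Tris/NaCl/DTT/glycerol buffer for 30 min at room temperature, then washed, crosslinked in 0.1% formaldehyde, proximity-ligated with BsaI/T4 ligase (1 h, 37 °C), PCR-amplified and sequenced on an Illumina NextSeq500. Binding signal is the read frequency of each hexamer for a given factor divided by its frequency in the tag-only sample.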

[2] = molecular target: T2, ELK1 (Homo sapiens, UniProt P19419 1-428)
T2 sequence: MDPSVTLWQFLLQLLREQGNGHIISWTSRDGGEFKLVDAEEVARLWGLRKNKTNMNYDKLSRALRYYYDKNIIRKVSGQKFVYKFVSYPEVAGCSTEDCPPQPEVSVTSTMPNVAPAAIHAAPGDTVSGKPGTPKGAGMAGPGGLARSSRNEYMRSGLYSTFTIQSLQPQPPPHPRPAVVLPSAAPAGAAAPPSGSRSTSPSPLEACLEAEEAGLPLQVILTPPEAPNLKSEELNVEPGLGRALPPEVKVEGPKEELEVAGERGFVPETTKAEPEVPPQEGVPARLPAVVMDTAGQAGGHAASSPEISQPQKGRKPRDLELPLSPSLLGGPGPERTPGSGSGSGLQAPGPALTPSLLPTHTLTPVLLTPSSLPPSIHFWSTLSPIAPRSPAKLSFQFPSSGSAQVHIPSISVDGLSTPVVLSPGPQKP
Method in brief: as §1

[3] = molecular target: T3, GABPA (Homo sapiens, UniProt Q06546 1-454)
T3 sequence: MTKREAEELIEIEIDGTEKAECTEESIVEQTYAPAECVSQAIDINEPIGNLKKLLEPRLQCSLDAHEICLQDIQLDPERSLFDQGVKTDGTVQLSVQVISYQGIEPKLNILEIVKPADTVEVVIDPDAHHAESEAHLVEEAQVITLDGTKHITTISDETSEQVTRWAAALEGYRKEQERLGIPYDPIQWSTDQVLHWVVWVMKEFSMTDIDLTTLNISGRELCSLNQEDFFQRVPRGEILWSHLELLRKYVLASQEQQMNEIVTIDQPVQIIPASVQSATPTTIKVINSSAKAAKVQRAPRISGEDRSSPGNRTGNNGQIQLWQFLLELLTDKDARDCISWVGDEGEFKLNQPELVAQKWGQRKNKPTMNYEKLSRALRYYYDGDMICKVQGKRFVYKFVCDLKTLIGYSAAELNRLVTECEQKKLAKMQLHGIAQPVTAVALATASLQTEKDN
Method in brief: as §1

[4] = molecular target: T4, ERG (Homo sapiens, UniProt P11308 1-479)
T4 sequence: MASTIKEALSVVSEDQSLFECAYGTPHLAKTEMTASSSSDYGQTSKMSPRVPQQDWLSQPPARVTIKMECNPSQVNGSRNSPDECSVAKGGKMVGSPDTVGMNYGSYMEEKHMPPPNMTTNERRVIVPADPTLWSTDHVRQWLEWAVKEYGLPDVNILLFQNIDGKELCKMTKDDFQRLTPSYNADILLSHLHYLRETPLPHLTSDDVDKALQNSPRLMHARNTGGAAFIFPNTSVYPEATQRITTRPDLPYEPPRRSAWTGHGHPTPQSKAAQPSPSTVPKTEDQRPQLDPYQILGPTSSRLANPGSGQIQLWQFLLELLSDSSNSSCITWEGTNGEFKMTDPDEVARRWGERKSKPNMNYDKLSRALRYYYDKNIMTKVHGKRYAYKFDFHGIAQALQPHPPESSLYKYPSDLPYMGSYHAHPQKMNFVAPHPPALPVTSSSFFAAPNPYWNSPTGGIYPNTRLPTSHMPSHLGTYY
Method in brief: as §1

[5] = molecular target: ELF1 (Homo sapiens, UniProt P32519 1-619)
Method in brief: as §1

[6] = molecular target: T5, EHF (Homo sapiens, UniProt Q9NZC4 1-300)
T5 sequence: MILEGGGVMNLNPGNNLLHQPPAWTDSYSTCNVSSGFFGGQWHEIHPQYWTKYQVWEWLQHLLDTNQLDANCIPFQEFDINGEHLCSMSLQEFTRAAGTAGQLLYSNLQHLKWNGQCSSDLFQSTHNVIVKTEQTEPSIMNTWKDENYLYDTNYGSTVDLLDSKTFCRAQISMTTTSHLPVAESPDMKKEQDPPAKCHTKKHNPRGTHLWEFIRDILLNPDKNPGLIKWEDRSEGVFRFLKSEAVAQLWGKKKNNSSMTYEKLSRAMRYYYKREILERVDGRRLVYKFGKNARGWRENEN
Method in brief: as §1

[7] = molecular target: SPI1 (Homo sapiens, UniProt P17947 1-270)
Method in brief: as §1

[8] = molecular target: SPIB (Homo sapiens, UniProt Q01892 1-262)
Method in brief: as §1

[9] = molecular target: T6, ELK3 (Homo sapiens, UniProt P41970 1-407)
T6 sequence: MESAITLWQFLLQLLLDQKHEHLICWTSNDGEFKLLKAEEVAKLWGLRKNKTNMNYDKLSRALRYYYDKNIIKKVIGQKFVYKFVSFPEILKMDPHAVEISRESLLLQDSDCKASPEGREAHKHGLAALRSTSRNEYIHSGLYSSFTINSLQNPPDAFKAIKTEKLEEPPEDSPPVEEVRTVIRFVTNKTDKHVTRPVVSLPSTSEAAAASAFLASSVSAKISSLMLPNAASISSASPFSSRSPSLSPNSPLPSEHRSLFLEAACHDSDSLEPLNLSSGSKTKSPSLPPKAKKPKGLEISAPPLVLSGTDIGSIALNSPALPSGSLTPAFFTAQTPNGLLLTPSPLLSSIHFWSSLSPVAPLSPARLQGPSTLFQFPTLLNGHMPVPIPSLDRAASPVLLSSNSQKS
Method in brief: as §1

Sequence of SPIB (Q01892 whole entry): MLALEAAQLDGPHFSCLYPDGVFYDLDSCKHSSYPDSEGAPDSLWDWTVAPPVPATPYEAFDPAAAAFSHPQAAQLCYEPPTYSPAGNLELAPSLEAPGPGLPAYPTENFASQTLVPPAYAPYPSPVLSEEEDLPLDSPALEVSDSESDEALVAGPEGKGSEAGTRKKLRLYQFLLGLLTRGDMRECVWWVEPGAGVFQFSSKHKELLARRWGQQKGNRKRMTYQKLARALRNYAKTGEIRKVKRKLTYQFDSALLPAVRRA
Sequence of ELF1 (P32519 whole entry): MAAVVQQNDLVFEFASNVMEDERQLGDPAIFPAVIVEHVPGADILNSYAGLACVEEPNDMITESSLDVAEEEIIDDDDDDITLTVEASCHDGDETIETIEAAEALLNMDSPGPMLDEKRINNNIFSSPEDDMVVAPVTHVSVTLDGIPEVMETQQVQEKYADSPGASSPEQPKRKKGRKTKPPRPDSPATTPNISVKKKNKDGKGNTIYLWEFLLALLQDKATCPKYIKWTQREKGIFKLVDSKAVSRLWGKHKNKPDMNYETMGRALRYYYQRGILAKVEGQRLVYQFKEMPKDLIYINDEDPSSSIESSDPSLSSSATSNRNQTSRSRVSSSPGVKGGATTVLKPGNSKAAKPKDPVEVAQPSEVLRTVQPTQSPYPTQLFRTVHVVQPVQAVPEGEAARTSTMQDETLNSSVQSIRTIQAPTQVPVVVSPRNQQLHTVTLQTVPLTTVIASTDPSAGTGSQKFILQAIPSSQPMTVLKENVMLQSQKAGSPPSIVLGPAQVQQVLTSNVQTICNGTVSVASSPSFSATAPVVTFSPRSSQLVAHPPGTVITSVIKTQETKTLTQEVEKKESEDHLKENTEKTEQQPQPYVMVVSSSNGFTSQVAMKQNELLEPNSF

TCTTCC was tested, and the binding signal [1] was 2.61 fold enrichment (6-mer frequency, TF over GST control), the binding signal [2] was 2.52 fold enrichment (6-mer frequency, TF over GST control) and the binding signal [3] was 2.39 fold enrichment (6-mer frequency, TF over GST control). For the same sequence, the binding signal [4] was 2.86 fold enrichment (6-mer frequency, TF over GST control), the binding signal [5] was 2.65 fold enrichment (6-mer frequency, TF over GST control) and the binding signal [6] was 2.76 fold enrichment (6-mer frequency, TF over GST control). The binding signal [7] was 2.46 fold enrichment (6-mer frequency, TF over GST control), the binding signal [8] was 2.75 fold enrichment (6-mer frequency, TF over GST control) and the binding signal [9] was 2.79 fold enrichment (6-mer frequency, TF over GST control).
